# From the supplement of paper PMC3334620
# Whole data set: some 33,000 sequences, median “E-score (-0.5 to 0.5)” near -0.015, cut for the highest 2% near 0.3. For the sample, the highest values were picked, then their nearest neighbours and some sequences at random.
# Biological target: T1, Abf1 (UniProt P14164)
# T1 sequence: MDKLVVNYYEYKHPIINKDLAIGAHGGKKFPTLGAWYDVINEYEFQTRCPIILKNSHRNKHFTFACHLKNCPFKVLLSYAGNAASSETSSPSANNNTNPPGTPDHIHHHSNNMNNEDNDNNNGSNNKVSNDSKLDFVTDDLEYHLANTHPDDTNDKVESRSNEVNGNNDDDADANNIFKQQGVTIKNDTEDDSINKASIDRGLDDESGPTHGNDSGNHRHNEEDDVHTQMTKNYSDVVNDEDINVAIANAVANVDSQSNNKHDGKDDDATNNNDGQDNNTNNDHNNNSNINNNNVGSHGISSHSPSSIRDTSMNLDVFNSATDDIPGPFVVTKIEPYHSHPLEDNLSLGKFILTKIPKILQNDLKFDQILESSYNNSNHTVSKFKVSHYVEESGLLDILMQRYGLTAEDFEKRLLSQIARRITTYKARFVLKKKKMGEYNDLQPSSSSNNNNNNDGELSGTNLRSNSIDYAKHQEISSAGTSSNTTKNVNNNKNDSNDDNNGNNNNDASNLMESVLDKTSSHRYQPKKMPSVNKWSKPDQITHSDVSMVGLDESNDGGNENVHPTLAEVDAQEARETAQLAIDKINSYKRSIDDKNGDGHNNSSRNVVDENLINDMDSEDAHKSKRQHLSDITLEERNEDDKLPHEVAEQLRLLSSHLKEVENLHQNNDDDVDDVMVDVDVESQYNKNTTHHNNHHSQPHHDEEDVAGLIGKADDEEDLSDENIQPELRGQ
# Test: PBM E-score (8-mer binding enrichment) (E-score (-0.5 to 0.5)); higher = stronger / more preferred TF binding
# Settings: protein concentration: 200 nM; construct: GST-full length
# Method: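 Universal 'all 10-mer' protein binding microarrays (Agilent AMADID 015681) probed with GST-tagged S. cerevisiae TFs (full-length or DBD) made by in vitro transcription/translation (PURExpress), about 100-200 nM. Bound TF was detected with fluorescent anti-GST. Each ungapped 8-mer (which stands for itself and its reverse complement) is scored by the PBM enrichment score (E-score), a modified Wilcoxon-Mann-Whitney statistic from -0.5 to +0.5, computed with the Universal PBM Analysis Suite. Scale: above 0.35 generally sequence-specific binding.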
row,Sequence,PBM E-score
1,GACACTTA,-0.0374
2,CCGTGAAG,0.136
3,ATCGTTCC,0.068
4,GGCGACAA,0.0843
5,GATCAACC,0.005
6,TACGACGA,0.329
7,GTCCTATA,-0.0768
8,CGTCCTAC,-0.0375
9,ATACGGCA,0.376
10,GTACATAA,0.324
11,ATGGGGTA,-0.00916
12,AAGTGACC,0.252
13,GGTCTTTA,0.0661
14,CCTCGTGC,0.00335
15,TACAACCA,-0.0973
16,ATACGTGG,0.155
17,ATTATGGG,0.00349
18,ATAAGTGC,0.0214
19,CCGACTAC,-0.119
20,TACCGCGA,-0.111
21,ACATGACA,0.256
22,GATCGCGC,0.121
23,CAGACGAA,0.324
24,AGATGCTC,0.0161
25,ACGCACAT,-0.00733

row,Sequence,PBM E-score
1,TCATCAGA,0.094
2,CATTAGTC,-0.14
3,AAAAGGCT,-0.0975
4,CATGTCAC,0.383
5,CCGACATC,0.218
6,ATGATAAT,0.377
7,AATGTCAT,0.306
8,GGTCGTAA,0.104
9,GAACAATC,0.0605
10,GCGTCGGA,-0.111
11,ACCCGTAC,0.299
12,AAACGATC,0.286
13,TCCGTTAA,0.0849
14,GGCGGAGA,-0.00874
15,CGTACAAC,0.276
16,GCGTTCAA,-0.0872
17,ATACGAAA,0.349
18,CTAATTCC,0.0379
19,GTGACTAA,0.327
20,CGGTACAA,0.211
21,TAGCGATA,0.347
22,TATCATCA,0.385
23,CGACATTC,0.0424
24,GCTGATGA,0.199
25,CCTACGTC,0.0219

row,Sequence,PBM E-score
1,AAATGGGT,-0.0572
2,CATCGTCG,0.231
3,CGGTGATC,0.214
4,AGAAGTTG,-0.0778
5,AGCGATAT,0.352
6,CACGAACC,0.185
7,GGAGACTA,-0.107
8,CATCCTTC,0.0215
9,AGGTCAGC,-0.0373
10,ACACGACC,-0.00503
11,GAGATCGC,0.164
12,CTGACAAA,0.0266
13,CACGGTGC,0.0971
14,ACCATAGA,-0.0622
15,TCATAGAA,0.121
16,ATAGTGGG,-0.075
17,AAATTCGC,0.0441
18,AGATGCCC,-0.144
19,AAGTGATT,0.347
20,AATTCGTA,0.307
21,AAGATGAA,-0.083
22,CGCCGTAC,0.315
23,CGACATCG,0.301
24,ATCGACTA,0.029
25,AGGTATGC,0.0905

row,Sequence,PBM E-score
1,CGTGATAG,0.221
2,ATTACGGG,-0.0226
3,AAATCACG,0.284
4,GCAGTTAA,-0.0142
5,CGACATTA,0.317
6,CTCTCACC,-0.0855
7,AAACACCC,-0.0385
8,GCGACGAC,0.098
9,AGAGTGAC,0.288
10,ACTGACGA,0.305
11,CCGCCATC,-0.26
12,CAAACGAC,0.198
13,AATACGAA,0.337
14,AAACAACG,0.0689
15,CTTCTATC,0.0251
16,CAAAGTGA,0.28
17,CGATAACA,0.106
18,GCGAGGAA,-0.0784
19,GATGTCCC,0.209
20,AGAAGTGA,0.243
21,ATCACTTA,0.355
22,ACAGCTAA,-0.159
23,ATACGTAC,0.165
